Compounds with a hit are over-represented: about 7% of the library has one in this group of screens.
S2 tox: cell viability loss in ATXN counter-screen; S2 cells (HEK-293 line with an ATXN2-luciferase reporter) viability, CellTiter-Fluor protease fluorescence, 24 h; Potency, µM (top dose mostly 56.7 µM), most hits filed as cytotoxic; 0.49% of 400,000 active; further: nearly all actives have a fitted effect of over 40% in size
ATXN2 expr inh: ATXN2 expression inhibition. HEK-293 ATXN2-luciferase reporter, luminescence, 24 h. Potency, µM (doses to about 57 µM), actives largely listed as inhibitors. 0.72% of 360,000 active; further: nearly all actives have a fitted effect of over 55% in size
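ATXN2-luciferase reporter cells (luciferase flanked by upstream and downstream ATXN2 gene portions) were treated 24 h at 37 °C with compounds at up to 57 uM. SteadyGlo luminescence gave expression; GF-AFC fluorescence gave viability.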
IL1B secr inh: inflammasome signaling inhibition, IL-1 beta readout; AID 743279; 4.7% of 360,000 active; activity change, % at 57.5 µM; THP-1 LPS/ATP IL-1B secretion, AlphaLISA, 16 h; hits give low values; in the data active means activity change below about -50%; inconclusive means mostly about -30% to -49%
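THP-1 cells pretreated 1 hr with compounds (up to 57.5 uM final), then stimulated with LPS (250 ng/mL final) plus ATP (1.25 mM final); secreted IL-1B measured by AlphaLISA after 16 hr, decreased signal indicating inhibition.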
DRD3 antagonist: D3 dopamine receptor (human) antagonism | P35462 | max response, negative = inhibition, % | D3R cells, DiscoveRx beta-arrestin luminescence, antagonist mode; hits give low values | 2.5% of 360,000 active; in the data active means max response below about -50%; inconclusive means no clear call, values can overlap the other calls
Target sequence (P35462 whole entry, looked up): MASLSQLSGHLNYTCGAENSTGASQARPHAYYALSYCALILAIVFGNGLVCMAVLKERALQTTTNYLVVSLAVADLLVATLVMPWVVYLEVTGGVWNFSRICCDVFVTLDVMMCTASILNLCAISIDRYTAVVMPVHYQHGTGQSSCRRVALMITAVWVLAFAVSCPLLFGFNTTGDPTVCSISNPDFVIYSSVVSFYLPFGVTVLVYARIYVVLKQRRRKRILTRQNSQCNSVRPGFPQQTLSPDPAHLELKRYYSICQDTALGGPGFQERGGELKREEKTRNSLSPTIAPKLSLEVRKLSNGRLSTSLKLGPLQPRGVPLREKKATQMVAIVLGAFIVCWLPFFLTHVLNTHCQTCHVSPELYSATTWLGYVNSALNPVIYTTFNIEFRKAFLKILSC
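Cells expressing the human receptor were seeded at 1500 cells/well, incubated overnight at 37 degrees C in 5% CO2, then exposed to library compounds with dopamine controls for 90 minutes at 37 degrees C before luminescent detection.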
DRD3 agonist: D3 dopamine receptor (human) agonism; 0.58% of 410,000 active; D3R DiscoveRx beta-arrestin cells, luminescence, 90 min; max activation, %; in the data active means max activation above about 30%
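Agonist mode: compounds and dopamine controls were applied to plated cells for 90 min at 37 degrees C after an overnight attachment at 1500 cells/well. Luminescent read-out followed 30 - 60 minutes at room temperature with DiscoveRx detection reagent.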
Integrin act MD: activators of alpha7 integrin expression for muscular dystrophy | alpha7betagal myoblasts, beta-gal FDG fluorescence, 48 h | Potency, µM (series often up to 38.3 µM), actives largely listed as activators | 0.064% of 350,000 active | AID 624291; further: nearly all actives have a fitted effect of over 60% in size
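alpha7betagal+/- myoblasts (passage 13, 250/well) treated 48 h at 37C with compounds at 1:260 dilution of DMSO stock. Lysed, then beta-galactosidase activity read as FDG fluorescence (ex 480/em 540) after 30 min, with pre-read for autofluorescence.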
Of the large screens only hits and unclear results are named; the others gave an inactive call; ! = not confirmed by another sample. Unless noted, the call rests on the fitted dose curve; in most records, active means well fitted curve in the direction sought with a large enough effect; inconclusive means small, poorly fitted or top-dose-only effect, or another doubt; inactive means no such curve, though single readings can be large; an effect the other way counts as inactive or inconclusive.

CC1(C)C(=O)Nc2ccccc2N1C(=O)COc1cccnc1[N+](=O)[O-]	none
CCOc1ccc(NC(=O)CN(C)C(=O)C2CSC3(C)CCC(=O)N23)cc1OCC (stereo not given)	none
O=C(Nc1ccc(N2CCN(C(=O)c3ccccc3)CC2)cc1)c1cccs1	IL1B secr inh -59
Cc1ccccc1NC(=O)CSc1n[nH]c(-c2ccccn2)n1	S2 tox inconclusive, ATXN2 expr inh 22µM
O=C(Oc1ccc(Br)cc1C(=S)N1CCOCC1)c1ccc([N+](=O)[O-])cc1[N+](=O)[O-]	IL1B secr inh -91.6, DRD3 antagonist inconclusive
Cc1ccc2nc(-c3ccc(-c4cccc(Cl)c4)cc3)c(NCc3ccccc3)n2c1	none
CCCS(=O)(=O)N1CCc2ccc(NC(=O)c3ccccc3Cl)cc2C1	none
CCc1nn(CC(=O)NCCCN2CCOCC2)c(=O)c2cc3cc(F)ccc3n12	none
Nc1nc2c(s1)C(=O)CCC2	none
CC(C)Nc1ccc(Nc2ccnc3cc4ccccc4cc23)cc1	ATXN2 expr inh inconclusive, IL1B secr inh -106.5, DRD3 antagonist -79.5 (no result: S2 tox)
O=C1N(Cc2ccc(F)cc2)CCN1c1ccc(F)cc1	none
CC1CCN(c2ccc3nnc(CCC(=O)Nc4ccc(F)c(F)c4)n3n2)CC1	S2 tox inconclusive (no result: ATXN2 expr inh)
CCN(c1ccccc1)S(=O)(=O)c1cccc(C(=O)NCC(c2ccc(F)cc2)N2CCOCC2)c1 (stereo not given)	none
CCCCc1c(-c2cccc(Br)c2)ncn1CCc1ccccc1OC	ATXN2 expr inh inconclusive, IL1B secr inh -72 (no result: S2 tox, Integrin act MD)
CCCCNc1c(-c2ccc(-c3cccc(Cl)c3)cc2)nc2ccccn12	DRD3 agonist 63.0
COc1ccc(-n2nc3c(c2NC(=O)C24CC5CC(CC(C5)C2)C4)CS(=O)C3)cc1 (stereo not given)	DRD3 antagonist -55.7
Cc1ccc(C(=O)N(Cc2ccco2)c2ccccn2)cc1	none (no result: IL1B secr inh, DRD3 antagonist, Integrin act MD)
O=C(Nc1ccncc1)C1COc2ccccc2O1 (stereo not given)	none
CN(C)/C=C/C(=O)Oc1ccc(Cl)cc1Cl	none
Cn1c(=O)c(C(=O)CCl)c(N)n(Cc2ccccc2)c1=O	IL1B secr inh -95
CN(CC(=O)NCc1ccc(F)cc1)Cc1ccc(Br)cc1	IL1B secr inh -72
COc1ccc(-c2cn[nH]c2-c2ccc(OC)cc2O)cc1	IL1B secr inh -84
COc1ccc(OC)c(-c2cc(C(=O)Nc3c(C)nn(Cc4ccccc4)c3C)no2)c1	IL1B secr inh inconclusive, DRD3 agonist 35
Cc1ccc(-c2csc(NC(=O)C[n+]3cc(-c4ccc(C)cc4)n4c3CCC4)n2)cc1	IL1B secr inh -93.5
CCc1ccc([C@@H]2CC=C(C(=O)O)[C@H](c3ccccc3)N2S(=O)(=O)c2ccc(C)cc2)cc1	DRD3 antagonist inconclusive
O=C(O)c1cc(O)c2c(c1)[C@@H]([C@H]1c3cc(C(=O)O)cc(O)c3C(=O)c3c(O[C@@H]4O[C@H](CO)[C@@H](O)[C@H](O)[C@H]4O)cccc31)c1cccc(OC3O[C@H](CO)[C@@H](O)[C@H](O)[C@H]3O)c1C2=O (stereo not given in full)	S2 tox inconclusive, DRD3 antagonist -56 (no result: Integrin act MD)
O=C(Cc1ccccc1F)Nc1ccc(SC(F)F)cc1	IL1B secr inh -55.4, Integrin act MD inconclusive
N=c1sccn1CC(=O)Nc1ccccc1Cc1ccccc1	IL1B secr inh -51
CCn1c(C(=O)NCc2ccccc2Br)cc2oc3ccccc3c21	DRD3 agonist 42 (no result: IL1B secr inh, DRD3 antagonist, Integrin act MD)
Fc1ccccc1-c1csc(=Nc2cccnc2)n1CC1CCCO1 (stereo not given)	IL1B secr inh -66
Cc1ccc(N(CC(=O)NN=C2CCN(C)CC2)S(=O)(=O)c2ccccc2)c(C)c1	none
O=C(NC(NNc1ccc([N+](=O)[O-])cc1)(C(F)(F)F)C(F)(F)F)c1ccc(Cl)cc1	ATXN2 expr inh inconclusive, IL1B secr inh inconclusive, DRD3 antagonist -74
CN(C)CCCN(C(=O)c1ccc(S(=O)(=O)N(C)C2CCCCC2)cc1)c1nc2ccc(F)cc2s1	IL1B secr inh -98
CSc1ccc(C(=O)C2CCCN(C(=O)c3ccsc3)C2)cc1 (stereo not given)	S2 tox inconclusive (no result: ATXN2 expr inh)
COc1ccc(C(=O)NC(=S)Nc2ccc3[nH]c(=O)[nH]c3c2)cc1Br	none (no result: ATXN2 expr inh)
Cc1ccc(C(=O)Nc2ccccc2N2CCCC2)cc1S(=O)(=O)N1CCOCC1	none
Cc1ccc(N=C(NOC(=O)c2ccccc2)c2nonc2N)c(C)c1	none
COCCNc1nc(SC)nc2sc3c(c12)CCN(C)C3	none
O=C(CN1C(=O)C2C3C=CC(C3)C2C1=O)Nc1cccc(S(=O)(=O)N2CCCC2)c1 (stereo not given)	none
COc1ccccc1N1CCN(C(=O)c2oc3ccccc3c2NC(=O)C(C)Oc2ccccc2)CC1 (stereo not given)	none (no result: IL1B secr inh, DRD3 antagonist, Integrin act MD)
CCOc1ccc(CCN2C(=S)N([C@@H](CC(C)C)CN3CCC[C@@H]3CN3C(=S)NC[C@@H]3Cc3ccccc3)C[C@@H]2Cc2ccc(O)cc2)cc1	IL1B secr inh -65.5 (no result: Integrin act MD)
CC1=CC(C)(C)N(C(=O)CSc2nnc(-c3ccc(C)cc3)o2)c2ccc(C)cc21	none
Cc1cc(C)c(C)c(S(=O)(=O)N2CCCN(C)CC2)c1C	none
NC(=O)c1ccc(NC(=O)COc2ccc(-n3cnnn3)cc2)cc1	none
COc1cccc(C(=O)Oc2ccccc2/C=C\C(=O)c2cc3ccccc3o2)c1	S2 tox inconclusive, ATXN2 expr inh inconclusive, IL1B secr inh -94.7, DRD3 antagonist inconclusive
Cc1c(Cl)sn(-c2ccc(Cl)cc2)c1=O	S2 tox 30µM, ATXN2 expr inh 8.9µM, IL1B secr inh inconclusive, DRD3 antagonist -52
CCOC(=O)c1ccc(N2C(=O)c3n[nH]c(-c4ccco4)c3C2c2ccc(C)cc2)cc1 (stereo not given)	S2 tox 28.2µM, ATXN2 expr inh inconclusive (no result: IL1B secr inh, DRD3 antagonist, Integrin act MD)
Cc1ccc(NC(=O)C2CC(=O)N(Cc3ccccc3)C2)cc1S(=O)(=O)N1CCCCCC1 (stereo not given)	IL1B secr inh -52
Fc1ccc(Nc2nc(Oc3ccccc3F)nc(N3CCCC3)n2)cc1	IL1B secr inh -53
Cc1cc(C(c2nnnn2Cc2ccccc2)N2CCOCC2)c(C)n1-c1ccc2c(c1)OCO2 (stereo not given)	IL1B secr inh -96.6
Cc1cc(C(=O)Nc2ccccc2N2CCOCC2)no1	none
Cc1cc(C)nc(NC=C2C(=O)OC(C)(C)OC2=O)n1	none (no result: ATXN2 expr inh)
CCn1cc(C2=NC(C)(C)CO2)c2ccccc21	none
O=c1[nH]c(CN2CCN(C/C=C/c3ccccc3)CC2)nc2ccccc12	S2 tox inconclusive, DRD3 antagonist -77
Cc1cc(C)nc(Nc2nc3ccccc3[nH]2)n1	none
FC(F)(F)c1cccc(NC(=S)N(CCCN2CCCC2)Cc2cccn2Cc2ccc(Cl)cc2)c1	S2 tox 28µM, ATXN2 expr inh 16µM, IL1B secr inh -89, DRD3 antagonist inconclusive
O=C(CSc1ncn[nH]1)N1N=C2/C(=C/c3ccco3)CCCC2C1c1ccco1 (stereo not given)	IL1B secr inh -59.6
COC(=O)c1cc(S(=O)(=O)n2nc(C)c(Br)c2C)c(Cl)cc1Cl	IL1B secr inh -85
